Screening data (PubChem)
Cruzain noTriton = qHTS Assay for Promiscuous and Specific Inhibitors of Cruzain (without detergent); purified cruzain, Z-FR-AMC fluorescence, no detergent; AID 1476, 2009; 2.3% of 200,000 active; Potency, µM, for inactives: max response, negative = inhibition, actives largely listed as inhibitors; Cruzipain (Trypanosoma cruzi), P25779;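 also: plate controls were enzyme without inhibitor for no effect and buffer without enzyme for full effect; nearly all actives have a fitted effect of over 40% in size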
Target sequence (P25779 123-467 limits assumed): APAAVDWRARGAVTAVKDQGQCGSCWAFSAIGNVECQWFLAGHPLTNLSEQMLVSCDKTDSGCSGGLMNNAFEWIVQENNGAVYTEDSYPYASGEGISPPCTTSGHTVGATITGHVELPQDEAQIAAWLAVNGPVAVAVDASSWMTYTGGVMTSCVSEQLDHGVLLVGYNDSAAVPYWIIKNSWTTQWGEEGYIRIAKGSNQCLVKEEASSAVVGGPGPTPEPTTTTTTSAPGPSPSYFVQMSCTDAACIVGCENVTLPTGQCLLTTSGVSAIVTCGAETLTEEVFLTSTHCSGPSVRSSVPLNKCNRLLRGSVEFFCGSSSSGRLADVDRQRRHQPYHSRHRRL
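Purified cruzain at 1.5 nM, pre-incubated 15 min with compound at room temperature in 100 mM sodium acetate pH 5.5, 5 mM DTT, 0.00005% Triton X-100. Reaction started with 2 uM Z-FR-AMC; AMC fluorescence increase over 60 s gives rate.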
Cruzain Triton = qHTS Assay for Promiscuous and Specific Inhibitors of Cruzain (with detergent); Potency, µM, for the others: max response, negative = inhibition, usual class: inhibitors; purified cruzain, Z-FR-AMC fluorescence, 0.01% Triton; 0.43% of 200,000 active; AID 1478, 2009;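 also: plate controls were neutral wells for no effect and buffer without enzyme for full effect; nearly all actives have a fitted effect of over 40% in size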
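Z-FR-AMC hydrolysis (2 uM substrate) by cruzain (1.5 nM) monitored kinetically at ex 360/em 450 nm after 15 min room-temperature compound exposure; 0.01% Triton X-100, pH 5.5, 5 mM DTT.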
* = called active by the depositor; ? = inconclusive. Sampled rows, rich in hits. Any-hit rate of the full collection: about 2.5%. Calls follow the shape of the dose curve; as a rule, active = well fitted curve in the direction sought with a large enough effect; inconclusive = small, poorly fitted or top-dose-only effect, or another doubt; inactive = no such curve, though single readings can be large; an effect the other way counts as inactive or inconclusive. Potency is read from the fitted curve at half-maximal effect.

SMILES | Cruzain noTriton | Cruzain Triton
COc1ccc(OC)c2sc(NC(=O)c3ccc(Br)s3)nc12 | 16µM* | -5%
Cc1ccc(CN(Cc2ccco2)C(=O)c2oc3c(C)c(C)ccc3c2C)cc1 | 25µM* | -11%
O=C(NCCc1ccccc1)c1ccc(Cl)c([N+](=O)[O-])c1 | -20% | -7%
CN(C)c1ccc(N=O)cc1 | 32µM* | 25µM*
COC(=O)CSc1nc2ccccc2o1 | -1% | 8%
COC(=O)c1sc2nc(SCc3ccccc3C#N)n(N)c(=O)c2c1C | 32µM* | -8%
O=C(O)[C@H](C1NCCS1)N1Cc2ccccc2C1 (some centres undefined) | 1% | 10%
Nc1ccc2c(c1)C/C(=C/c1ccco1)C2=O | ? | -15%
O=C(NCc1ccc2c(c1)OCO2)C1CCN(S(=O)(=O)N2CCCCC2)CC1 | -1% | -3%
Cc1cc(C(=O)CSc2nnnn2C)c(C)n1CCc1ccc(F)cc1 | 25µM* | 6%
CC1=C(C(=O)Nc2ccccc2)C(c2cccn2C)n2ncnc2N1 (centres undefined) | -8% | -1%
COc1cccc([C@@H]2Oc3ccc(Br)cc3C(=O)[C@H]2OC(=O)NS(=O)(=O)c2ccc(C)cc2)c1 | -11% | 1%
CCOc1ccc(Nc2oc(/C=C/c3cc(OC)c(OC)c(OC)c3)nc2C#N)cc1 | 12% | -3%
CC(C)c1ccc(NC(=O)CSc2nc3c(c(=O)[nH]2)CCC3)cc1 | 13µM* | 2%
CCOC(=O)C1=C(c2ccccc2)NC(=S)NC1c1cccc([N+](=O)[O-])c1 (centres undefined) | 3% | -6%
CCOC(=O)C(C)NC(=O)c1c(C)oc2ncn(CC(C)C)c(=O)c12 (centres undefined) | -5% | 0%
Cc1cc(NC(=O)CCCN2C(=O)/C(=C/c3cccs3)SC2=S)no1 | ? | -5%
Cc1csc(NC(=O)CSc2nnc(NC(=O)COc3ccc(Cl)cc3)s2)n1 | 5µM* | -1%
CCOC(=O)c1c(N2C(=O)Nc3cc(Cl)c(Cl)cc3N2O)sc2c1CCCCC2 | 14% | 25µM*
COC(=O)c1ccc(C2c3c(-c4ccc(Br)cc4)n[nH]c3C(=O)N2c2ccc(Cl)cc2)cc1 (centres undefined) | 16µM* | -1%
Cc1oc(/N=C/c2ccccc2O)c(C#N)c1C | 3% | 2%
Cc1cc2n(n1)CCCN2C(=O)Nc1ccc(Cl)cc1 | 1% | -2%
COc1ccc(-c2c(C#N)c(SCC(=O)Nc3ccc(C)c(C)c3)nc(C)c2C(=O)Nc2ccc(Cl)cc2)cc1 | 6.3µM* | 1%
Cc1ccc(S(=O)(=O)c2nc(S(=O)(=O)c3ccc(C)cc3)c(NCc3ccco3)s2)cc1 | 32µM* | 0%
CCOC(=O)c1cc(-c2ccccc2)n(CC(=O)NCc2ccccc2OC)c1C | -2% | 1%
SMILES | Cruzain noTriton | Cruzain Triton
c1ccc(Nc2ncnc3ccc(-c4cccnc4)cc23)cc1 | -1% | 1%
Cc1nn(-c2nnc(NCc3ccccc3)nn2)c(C)c1Br | ? | 13µM*
COc1ccc(S(=O)(=O)N2CCN(CC(=O)Nc3ccc(Cl)c(C(F)(F)F)c3)CC2)cc1 | 13% | -3%
CS(=O)(=O)N(CC(=O)NCCSc1ccccc1)c1cc(C(F)(F)F)ccc1Cl | 0% | -8%
COc1cccc(C(=O)COc2ccc3c(C)c(Cc4ccccc4)c(=O)oc3c2C)c1 | ? | -8%
Cc1ccc(Cn2c(C(=O)NCc3ccccc3Cl)cc3sccc32)cc1 | ? | -15%
Cc1ccc(-n2ncc3c(NCCCN4CCOCC4)ncnc32)cc1C | 1% | 0%
CCCOc1ccc(C(=O)NNC(=S)NC(=O)c2cc(-c3ccc(Cl)cc3)nc3ccccc23)cc1 | ? | 3%
O=C(Nc1ccc(C(=O)N2CCN(c3ccccc3)CC2)cc1)c1nsc2ccccc12 | -29% | -1%
COC(=O)Cc1c(C)c2ccc(OCC(C)=O)c(C)c2oc1=O | 13% | -7%
Cc1ccc(NC(=O)CSc2n[nH]c(-c3ccc(F)cc3)n2)cc1F | -9% | -11%
Cc1ccc(C(=O)C(OC(=O)CNC(=O)c2ccc(Cl)cc2)c2ccccc2)cc1 (centres undefined) | 10µM* | 6.3µM*
CN(C)CCN1CCc2ccccc21 | -10% | -3%
COc1ccc(/C=C2\CCCC3C2=NN(C(=O)CSc2ncn[nH]2)C3c2ccc(OC)cc2)cc1 (centres undefined) | ? | -5%
O=C(COC(=O)C1CC(=O)N(c2nc(-c3ccccc3)cs2)C1)c1ccccc1 (centres undefined) | 25µM* | -5%
Cc1cc(N2CCN(C)CC2)nc2ccc(NC(=O)Nc3ccccc3Cl)cc12 | 10% | -1%
Cc1nn(C)c2c1c(-c1ccccc1)cc(=O)n2Cc1ccccc1C#N | 12% | -3%
Cc1cc(Cc2cc(Cc3cc(C)cc(C(C)(C)C)c3O)c(C)cc2C)c(O)c(C(C)(C)C)c1 | -29% | -7%
Cc1ccc2c(nc3s/c(=C/c4cccs4)c(=O)n32)c1C | 16µM* | -2%
COc1ccccc1C(=O)Nc1ccc2c(c1)nc(CCNC(C)=O)n2C | -10% | 1%
Cc1cccc(CCNC(=O)c2cnc3c(C)cccn3c2=O)c1 | 18% | -7%
Cc1ccccc1CSc1nnc2[nH]c(=O)cc(C)n12 | -1% | -2%
COc1ccc(OC)c(NC(=O)Cc2c(C)n(C(=O)c3ccc(Cl)cc3)c3ccc(OC)cc23)c1 | -5% | 1%
CCN(CC)CCCC(C)n1c(-c2ccccc2)nc2c(NC3CCCCC3)nc(C)nc21 (centres undefined) | -6% | -5%
Cc1ccc(-c2nnn(CC(=O)N(Cc3cccs3)C(C(=O)NC3CCCC3)c3ccco3)n2)o1 (centres undefined) | 4% | 7%
SMILES | Cruzain noTriton | Cruzain Triton
CCc1ccc(OCC(=O)NC(=S)Nc2ccc(C)cc2C)c(Br)c1 | 13µM* | 6%
C=C(C)C(=O)OCCCCCC | -6% | 1%
CC(C)Cn1c(=O)c2ccccc2n2c(CCC(=O)Nc3cccc(Cl)c3)nnc12 | -2% | 0%
COc1ccc(/C=C2\N=C(SC)SC2=O)cc1OC | -6% | -5%
CCOc1ccc(-c2cn(-c3ccc(C)cc3)c(SCC(=O)Nc3ccc(C)cc3)n2)cc1 | 25µM* | 2%
CCc1cccc(NC(=O)CSc2nc3c(c(=O)[nH]2)CCCC3)c1 | 25µM* | -1%
CCOc1ccc2c(c1)c1nnc(SCC(=O)N3CCCCC3C)nc1n2C (centres undefined) | ? | 0%
Cc1ccc2nc(NC(=O)CSc3nccn3Cc3ccccc3)sc2c1 | -28% | -5%
Cc1nc(C(=O)Nc2cccc(Cl)c2)nn1-c1cc(OC(C)C)c(Cl)cc1Cl | ? | -1%
Cc1nnc(NC(=O)c2ccc(-c3cccc(C(F)(F)F)c3)o2)s1 | 13µM* | 2%
CCCN1C(=O)/C(=C\C=C2/C=CN(CC)c3ccccc32)SC1=S | -8% | -6%
CCOc1ccccc1NC(=O)CSC1=C(C#N)C(c2ccco2)C(C(=O)Nc2nc3ccccc3s2)=C(C)N1 (centres undefined) | 7.9µM* | -9%
Cc1cc2cc3c(C)cc(=O)oc3c(C)c2o1 | 3% | 2%
Cc1ccc2nc(-c3ccc(NC(=O)COC(=O)c4ccco4)cc3)sc2c1 | ? | -2%
COc1ccccc1NC(=O)CSc1nc(-c2ccc(C(C)(C)C)cc2)c(C#N)c(=O)[nH]1 | ? | 25µM*
O=C(NCc1ccc2c(c1)OCO2)c1cccc(C(=O)NCc2ccc3c(c2)OCO3)c1 | 0% | -2%
CCCCOc1ccc(-c2nc(/C=N/c3nccs3)c(O)o2)cc1 | ? | 1%
CCOC(=O)C1=C(N)n2c(s/c(=C/c3ccccc3)c2=O)=C(C(=O)OCC)C1c1ccccc1 (centres undefined) | -9% | -2%
